In the library only some 3.3% were active in any assay of this set; here they are far more common.
Statin myotox sup: suppressors of statin myotoxicity in C2C12 myotubes, primary screen, cell-based, single point, plate reader; 330,000 compounds, 0.78% hits; C2C12 myotubes + simvastatin, ATP luminescence, 48 h; scaled: DMSO 0, geranylgeraniol control 100; rescue of ATP level, % at 7.49 µM;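 active = mean ATP rescue above about 67%, or every replicate alone reaching that limit, limit read from the data, passing the limit was not always enough; inconclusive = no clear call, values can overlap the other calls; inactive = mean under the limit and some replicate under it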;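 also: myotubes were challenged with 10 µM simvastatin during compound exposure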
MITF TRPM1 HTS: activators of MITF-driven TRPM1 promoter reporter, primary screen, cell-based, SK-MEL-5, luciferase, single point; SK-MEL-5 TRPM1-promoter luciferase, 24 h; % of positive control, neutral wells = 0; activation, % at 12.5 µM; 300,000 compounds, 0.75% hits;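 active = mean activation of at least 80% with every replicate also reaching 80%; inconclusive = mean reaches 80% but some replicate falls short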
Wnt bcat act: Wnt/beta-catenin pathway activators, primary screen, cell-based, plate reader, single point. Wnt/beta-catenin reporter cell assay, activator. activation, % at 9.35 µM. 300,000 compounds, 1.2% hits. AID 743398, 2014; in the data active = activation above about 30%, passing the limit was not always enough; inconclusive = no clear call, values can overlap the other calls
FXN GAA850 act: FXN promoter activators, primary screen, cell-based, luciferase luminescence, HEK293 lucGAA850; HEK293 lucGAA850 FXN promoter luciferase reporter, 24 h; percent of 10 µM SAHA response; activation, % at 6 µM; 360,000 compounds, 0.56% hits; AID 540364, 2011;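 active = activation above the average of all compounds screened plus 3 SD, cutoff fixed separately per campaign, cut at about 7.5% in these data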
esBAF inh: Bmi1 luciferase reporter increase in mESCs, primary screen, esBAF inhibitor project, mouse ES cells, Bmi1 luciferase knock-in, single point; 24 h; 100% = twice the neutral-well signal; reporter increase, % at 12.5 µM; 350,000 compounds, 2% hits; in the data active = activation above about 40%; inconclusive = no clear call, values can overlap the other calls;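 also: a rise in the Bmi1 reporter signal indicates esBAF inhibition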
Numbers stand for hits.

Results for CCC(=O)n1nc(-c2ccc(OC)cc2)nc1SC ?
Statin myotox sup: inactive; MITF TRPM1 HTS: inactive; FXN GAA850 act: inactive; esBAF inh: 43

Results for O=C(NC1CCCCCC1)c1ccc(OCC2CCCO2)cc1 (stereo not given) ?
MITF TRPM1 HTS: inactive; Wnt bcat act: inactive; FXN GAA850 act: inactive

What do the screens show for `CCCC(=O)Nc1ccc2c(c1)C(=O)N(C)[C@H]1CC[C@@H](CC(=O)O)O[C@H]1CO2`?
Statin myotox sup: inactive; esBAF inh: inactive

What do the screens show for `CC(C)NC(=O)Nc1ccc2c(c1)C(=O)N([C@H](C)CO)C[C@H](C)[C@H](CN(C)S(=O)(=O)c1ccccc1)O2`?
Statin myotox sup: inactive; esBAF inh: inactive

Results for CC(NS(=O)(=O)c1cccc(Cl)c1)C(=O)Nc1ccc(-c2nc3ccccc3s2)cc1 (stereo not given) ?
Statin myotox sup: inactive; MITF TRPM1 HTS: inconclusive; Wnt bcat act: inactive; FXN GAA850 act: inactive; esBAF inh: inactive

How did Cn1cccc1C(=O)C(=O)Nc1ccc(F)c(F)c1 do in these assays?
Statin myotox sup: inactive; MITF TRPM1 HTS: 103; Wnt bcat act: inactive; FXN GAA850 act: inactive; esBAF inh: 46

How did Cc1cc(C)cc(NC(=O)c2nnn(Cc3cc(C)ccc3C)c2N)c1 do in these assays?
Statin myotox sup: inactive; MITF TRPM1 HTS: inactive; FXN GAA850 act: inactive; esBAF inh: inactive

How did CC(=O)c1ccc(NC(=O)CNCc2cccs2)cc1 do in these assays?
Statin myotox sup: inactive; MITF TRPM1 HTS: inactive; Wnt bcat act: inactive; FXN GAA850 act: inactive; esBAF inh: 54

How did O=C(C[C@H]1CC[C@H](NS(=O)(=O)c2ccccc2)[C@@H](CO)O1)NCc1ccncn1 do in these assays?
Statin myotox sup: inactive; esBAF inh: inactive

Results for CCOc1ccc2oc(C(=O)NNC(=O)c3ccccc3O)c(C)c2c1 ?
Statin myotox sup: inactive; MITF TRPM1 HTS: inactive; Wnt bcat act: inactive; FXN GAA850 act: inactive; esBAF inh: 48

How did COc1ccc(NC2=Nc3ccccc3CC2)cc1 do in these assays?
Statin myotox sup: inactive; MITF TRPM1 HTS: 91; Wnt bcat act: 39; FXN GAA850 act: inactive; esBAF inh: inactive

Results for COc1ccc(Br)cc1/C=N/NC(=O)c1ccc(COc2ccc3c(c2)CCC3)o1 ?
MITF TRPM1 HTS: inactive; Wnt bcat act: inactive; FXN GAA850 act: inactive; esBAF inh: 56

Results for COc1ccc(Nc2nc(N)c([N+](=O)[O-])c(N3CCCC3)n2)cc1 ?
Statin myotox sup: inactive; MITF TRPM1 HTS: inactive; Wnt bcat act: inactive; FXN GAA850 act: inactive; esBAF inh: inactive

How did O=C1CC(c2ccccc2)Sc2nc3ccccc3n21 (stereo not given) do in these assays?
MITF TRPM1 HTS: inactive; Wnt bcat act: 35; FXN GAA850 act: inactive

What do the screens show for `c1coc(C2Nc3ccccc3-c3nc4ccccc4n32)c1` (stereo not given)?
Statin myotox sup: inactive; MITF TRPM1 HTS: inactive; Wnt bcat act: inactive; FXN GAA850 act: inactive; esBAF inh: 46

Results for C[C@H]1CN([C@@H](C)CO)C(=O)c2cccc(NC(=O)Nc3cccc4ccccc34)c2O[C@H]1CN(C)C(=O)Nc1ccc2c(c1)OCO2 ?
esBAF inh: inactive

What do the screens show for `Cc1ccc2nc(NC(=S)NC(=O)c3cccs3)sc2c1`?
Statin myotox sup: inactive; MITF TRPM1 HTS: inactive; FXN GAA850 act: inactive; esBAF inh: 50.6

What do the screens show for `Cn1c(SCC(=O)c2ccccc2)nnc1-c1cnccn1`?
Statin myotox sup: inactive; MITF TRPM1 HTS: inactive; Wnt bcat act: inactive; FXN GAA850 act: inactive; esBAF inh: 48.3

How did COc1ccc(C(=O)NC(=S)NC(C)C)cc1Br do in these assays?
Statin myotox sup: inactive; MITF TRPM1 HTS: inactive; FXN GAA850 act: inactive; esBAF inh: 63

What do the screens show for `C[C@H](CO)N1C[C@H](C)[C@H](CN(C)C(=O)C2CC2)Oc2cc(-c3ccccc3)ccc2S1(=O)=O`?
Statin myotox sup: inactive; esBAF inh: inactive

How did O=C(Cc1ccncc1)NCC[C@@H]1CC[C@@H](NC(=O)C2CCCC2)[C@H](CO)O1 do in these assays?
Statin myotox sup: inactive; esBAF inh: inactive

What do the screens show for `C[C@@H]1CN([C@H](C)CO)S(=O)(=O)c2ccc(C#Cc3ccncc3)cc2O[C@H]1CN(C)C(=O)C1CCOCC1`?
Statin myotox sup: inactive; esBAF inh: inactive

What do the screens show for `Cc1ccnc(NC(=O)Nc2ccc(F)cc2)c1`?
MITF TRPM1 HTS: inactive; FXN GAA850 act: inactive

Results for O=S1(=O)C=C(N2CCCCC2)c2ccccc21 ?
Statin myotox sup: 108; MITF TRPM1 HTS: inactive; FXN GAA850 act: inactive; esBAF inh: inactive

What do the screens show for `CSc1nc2ccc(NC(=O)c3ccc(=O)[nH]c3)cc2s1`?
Statin myotox sup: inactive; MITF TRPM1 HTS: inactive; Wnt bcat act: inactive; FXN GAA850 act: inactive; esBAF inh: inactive

What do the screens show for `COc1ccc(S(=O)(=O)N[C@H]2CC[C@@H](CC(=O)N3CCC(Cc4ccccc4)CC3)O[C@@H]2CO)cc1`?
Statin myotox sup: inactive; esBAF inh: inactive

What do the screens show for `CNC(=O)C[C@H]1CC[C@@H]2[C@@H](COc3ccc(NC(=O)c4cscn4)cc3C(=O)N2C)O1`?
Statin myotox sup: inactive; esBAF inh: inactive

What do the screens show for `CC(C)CC(=O)Nc1ccc2oc(-c3cccnc3)nc2c1`?
Statin myotox sup: inactive; MITF TRPM1 HTS: inactive; FXN GAA850 act: inactive; esBAF inh: 50

What do the screens show for `CCN1CCN(CC(O)COC(C)C)CC1` (stereo not given)?
Statin myotox sup: inactive; MITF TRPM1 HTS: inactive; FXN GAA850 act: inactive; esBAF inh: inactive

How did O=C(NN=Cc1ccccc1Cl)c1ccccc1 do in these assays?
Wnt bcat act: 63; FXN GAA850 act: inactive

Results for Cc1ccc(N/C=C/C(=O)c2ccco2)c(O)c1 ?
Statin myotox sup: inactive; MITF TRPM1 HTS: inactive; Wnt bcat act: 56; FXN GAA850 act: inactive; esBAF inh: inconclusive

How did COCC(=O)Nc1ccc2c(c1)C(=O)N(C)C[C@H](OC)[C@H](C)CN(C(=O)CC1CC1)[C@H](C)CO2 do in these assays?
Statin myotox sup: inactive; esBAF inh: inactive

How did CO[C@H]1CN(C)C(=O)c2cc(NC(=O)c3ccc(F)cc3)ccc2OC[C@@H](C)N(C(C)=O)C[C@H]1C do in these assays?
Statin myotox sup: inactive; esBAF inh: inactive

Results for Cc1ccc(-c2ccc3c(c2)O[C@H](CN(C)C(=O)C2CCCCC2)[C@H](C)CN([C@H](C)CO)S3(=O)=O)cc1 ?
Statin myotox sup: inactive

Results for O=C1c2ccccc2S(=O)(=O)N1CC1CC(c2ccc(Cl)cc2)=NO1 (stereo not given) ?
MITF TRPM1 HTS: inactive; Wnt bcat act: 46; FXN GAA850 act: inactive
